The supplement of paper PMC6555819

test system: PPARg:RXRa 270nM:90nM, anti-RXR (NR concentration 270 nM, RXRa partner concentration 90 nM); assay: PBM binding z-score (relative to random genomic background probes); higher = stronger binding; sequences stand for … in GC…GCGATTGACAGCGTAGAATGAAGG
Outline: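 Antibodies against each partner of ligand-free nuclear receptor dimers (one per run) detected binding on custom Agilent 4×180K protein-binding microarrays after 1 h incubation. The double-stranded probes had 34-nt variable regions carrying direct-repeat seeds, single-nucleotide variants, half-site ablations and random human genomic background sequences. Binding z-scores, from regression-normalized fluorescence, use the random background probes as reference.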

| Sequence | PBM binding z-score |
| --- | --- |
| ATCTCTAGGTAAAGGTAGTTCAGTGAATGCAAAT | 2.17 |
| ACTTTTAGTTGAGACGAGGGCAACCGATAGGTTG | 0.362 |
| TGTTGTAGATCAGCAGGTTAAGAAAGCTGGCCAA | 0.116 |
| CACCCTAGGTCAGGGCCAGTATAGGAGGAACGTT | 1.08 |
| AGAATGAGGTTATTAAGATCTGGGAATTGCGGTC | 1.47 |
| CGTCCAAGGTCAGAGACGTCAGTGAATGCCGAGT | 2.41 |
| ATCTCTCGGTAACAAGTTCAGTGAAAGAGAGGAC | 0.369 |
| TCTATTAGTTGAAGGGCAACCAACGAGTCCGTTT | 1.94 |
| TCTATTAGTTGCAGGGCAACCGACGAGTCCGTTT | 1.62 |
| CAAACTGGGTCACGAAAGGTCAAAGTCGAATGAC | 8.52 |
| TTCCCAAGGTGAAAGGTCGTTGATGCACGCCTTG | 7.35 |
| CGTACAAGGTCATAGGAGGTCAGTGAAGACAGAT | 6.66 |
| CCTAGCAGGCCACTCTGGGTCACTCAAGGCTTGA | 0.663 |
| AGTCAAAGTTCATCTAGGTAACGTACGATATGCT | 6.46 |
| CAAACTAGGTCATGAAAGGTCAAAGTCGAATGAC | 8.12 |
| CGTCCAAGTTCAAGGTAACGTAACAGAAAGCAGC | 1.4 |
| CAAACTAGGTCGCAGAGGTCAAAGTCCGTGCGTA | 6.53 |
| CCTATTAGTTGACCATAAGGGCAACGGAAGCTCG | 0.511 |
| CAAACTAGGTCACGAAAGGACAAAGTCGAATGAC | 7.34 |
| CCTCTGAGGACAGAAGGTCAGAGCTGTCCGCTTT | 1.3 |

| Sequence | PBM binding z-score |
| --- | --- |
| TCTACTAGTTGAAGGGCAACCGACGAGTCCGTTT | 1.58 |
| GCTAGCAGGCCATGTGGGTCACTCAATGACGGGC | 1.18 |
| ACTAGTAGGCCAAGTTTGGGTCACTCAAACAAAG | 2.27 |
| ATCTCTAGGTAACAAGTGCAGTGAAAGAGAGGAC | 1.38 |
| GCATATAGGTAATACAAGGTGAAAGTGCGATTGT | 2.57 |
| GATACAGGGACAGCTAGAGGCCAGAGTATGGAAA | -0.579 |
| AGAATGAGGTTACCCAAGATCAGGGAAACGCTTG | 2.2 |
| TCTCGGAGGACACGAAAGGTAAGAGCTCGACATC | 0.941 |
| TCTAGTAGATCAAGCAGGTTAAGAAAGCCTGAGT | 1.3 |
| GGAACGAGGGCTAAGTTGATAGCATCTGTCGACG | 2.81 |
| TTACCAAGGTGAAGGACGTTGATCCCTCTGTAGA | 1.19 |
| GCTTGTAGATCAAGGTTAAGGAAGACTAAGCTAA | 2.33 |
| ATCGAGAGGTCGAAGGTGAGTATACCCACCCGAA | 3.99 |
| TCTGCTAGGTCAACGATGGTCAGCTAATCTGCTA | 3.14 |
| CCTAGTTGCTCAAGGTCACACACGCTATAGGTAC | 2.77 |
| TAGCCTAGGTCATTGGGCCTGTATAGTACGCATC | 2.86 |
| TCTAGTTTGTCACGGAGGTCACACACGACGGGTA | 3.52 |
| GCATAGAGGTAATACAAGGTGAAAGTCCGATTGT | 0.857 |
| GCTACCAGGCCATTTGGGTCACTCAATGACGGGC | 0.744 |
| CCTAGCATGCCAATCTGGGTCACTCAAGGCTTGA | 2.25 |
